Laboratory results: the supplement of paper PMC11732987, “Enantioselective OTUD7B fragment discovery through chemoproteomics screening and high-throughput optimisation” (Communications Chemistry, 2025)
A number with no mark means an inactive call.

Experiments:
Assay in all cases: log2 ratio of Biotin-Ahx-Ub-VS probe labelling (fragment/DMSO); higher = less target engagement (more negative = stronger competition), active = hit call of the paper (q ≤ 0.05, log2 ratio ≤ -1)
Settings in all cases: compound concentration: 200 uM; treatment time: 3 h
OTUD6B = target: T1, OTUD6B (UniProt Q8N6M0)
T1 sequence (whole entry): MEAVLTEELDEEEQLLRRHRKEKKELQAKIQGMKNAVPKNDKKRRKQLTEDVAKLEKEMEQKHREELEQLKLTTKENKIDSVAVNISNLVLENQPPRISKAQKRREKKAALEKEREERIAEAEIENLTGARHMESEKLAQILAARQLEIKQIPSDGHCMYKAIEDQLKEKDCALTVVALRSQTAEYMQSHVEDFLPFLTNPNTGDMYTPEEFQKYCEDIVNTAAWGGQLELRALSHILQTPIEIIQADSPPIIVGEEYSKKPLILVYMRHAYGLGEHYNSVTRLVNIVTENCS
Procedure, shortened: (§1)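 The table lists average log2 ratios of fragment over vehicle, from an unpaired t-test on global-median-normalised Spectronaut label-free quantities. Proteins with ≥2 unique peptides were used. Samples were HEK293T lysate (495 µg) treated in triplicate with fragment at 200 µM or vehicle for 3 h, then with Biotin-Ahx-Ub-VS (0.5 µM final) for 1 h, with labelled DUBs NeutrAvidin-enriched and run by diaPASEF LC-MS/MS.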

OTUD7B = target: T2, OTUD7B (UniProt Q6GQQ9)
T2 sequence (whole entry): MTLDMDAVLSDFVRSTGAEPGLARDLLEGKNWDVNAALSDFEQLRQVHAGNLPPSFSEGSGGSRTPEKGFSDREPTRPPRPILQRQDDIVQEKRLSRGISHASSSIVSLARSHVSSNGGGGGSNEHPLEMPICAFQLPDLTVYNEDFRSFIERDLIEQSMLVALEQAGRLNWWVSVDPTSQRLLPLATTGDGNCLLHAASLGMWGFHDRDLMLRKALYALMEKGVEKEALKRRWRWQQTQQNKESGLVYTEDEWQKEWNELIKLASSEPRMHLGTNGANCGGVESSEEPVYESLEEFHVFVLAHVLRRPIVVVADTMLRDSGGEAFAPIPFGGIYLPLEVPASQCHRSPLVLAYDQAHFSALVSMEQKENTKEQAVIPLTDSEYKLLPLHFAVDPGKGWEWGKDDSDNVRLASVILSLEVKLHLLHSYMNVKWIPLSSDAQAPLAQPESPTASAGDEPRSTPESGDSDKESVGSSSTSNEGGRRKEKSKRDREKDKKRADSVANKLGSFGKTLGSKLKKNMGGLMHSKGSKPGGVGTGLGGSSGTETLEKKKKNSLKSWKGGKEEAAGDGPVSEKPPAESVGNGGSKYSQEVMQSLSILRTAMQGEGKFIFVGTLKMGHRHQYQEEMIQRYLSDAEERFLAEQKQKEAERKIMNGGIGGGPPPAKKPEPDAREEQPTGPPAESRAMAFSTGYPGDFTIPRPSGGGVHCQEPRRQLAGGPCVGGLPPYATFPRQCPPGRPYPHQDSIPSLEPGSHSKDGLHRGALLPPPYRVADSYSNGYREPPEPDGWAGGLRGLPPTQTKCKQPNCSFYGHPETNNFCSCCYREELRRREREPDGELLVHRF
Procedure, shortened: as §1

PRPF8 = PRPF8 (UniProt Q6P2Q9)
Procedure, shortened: as §1

PSMD7 = target: T3, PSMD7 (UniProt P51665)
T3 sequence (whole entry): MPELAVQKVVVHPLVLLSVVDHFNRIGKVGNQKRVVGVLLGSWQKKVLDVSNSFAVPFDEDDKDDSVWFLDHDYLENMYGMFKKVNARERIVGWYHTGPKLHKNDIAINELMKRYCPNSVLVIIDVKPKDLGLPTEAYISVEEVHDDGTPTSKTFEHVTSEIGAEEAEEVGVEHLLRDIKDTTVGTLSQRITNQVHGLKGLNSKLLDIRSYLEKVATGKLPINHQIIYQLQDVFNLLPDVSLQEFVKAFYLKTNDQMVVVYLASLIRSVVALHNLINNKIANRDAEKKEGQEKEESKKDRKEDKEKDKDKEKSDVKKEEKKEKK
Procedure, shortened: as §1

UCHL1 = UCHL1 (UniProt P09936)
Procedure, shortened: as §1

UCHL3 = target: T4, UCHL3 (UniProt P15374)
T4 sequence (whole entry): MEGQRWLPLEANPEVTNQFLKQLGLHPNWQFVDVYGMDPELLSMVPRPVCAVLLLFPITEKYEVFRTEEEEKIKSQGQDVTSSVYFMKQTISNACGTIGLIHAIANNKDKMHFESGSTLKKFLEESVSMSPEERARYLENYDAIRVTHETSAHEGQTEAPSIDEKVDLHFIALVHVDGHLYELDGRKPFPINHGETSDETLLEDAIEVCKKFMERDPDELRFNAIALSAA
Procedure, shortened: as §1

UCHL5 = target: T5, UCHL5 (UniProt Q9Y5K5)
T5 sequence (whole entry): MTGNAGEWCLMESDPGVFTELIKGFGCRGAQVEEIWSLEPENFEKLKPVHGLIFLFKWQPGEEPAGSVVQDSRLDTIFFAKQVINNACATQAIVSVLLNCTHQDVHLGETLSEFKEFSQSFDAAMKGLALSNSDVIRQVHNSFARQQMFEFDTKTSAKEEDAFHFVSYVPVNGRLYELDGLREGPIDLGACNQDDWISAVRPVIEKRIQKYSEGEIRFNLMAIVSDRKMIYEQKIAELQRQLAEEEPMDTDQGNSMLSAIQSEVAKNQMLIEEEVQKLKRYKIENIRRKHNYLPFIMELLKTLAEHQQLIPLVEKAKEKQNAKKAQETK
Procedure, shortened: as §1

USP10 = USP10 (UniProt Q14694)
Procedure, shortened: as §1

USP15 = target: T6, USP15 (UniProt Q9Y4E8)
T6 sequence (whole entry): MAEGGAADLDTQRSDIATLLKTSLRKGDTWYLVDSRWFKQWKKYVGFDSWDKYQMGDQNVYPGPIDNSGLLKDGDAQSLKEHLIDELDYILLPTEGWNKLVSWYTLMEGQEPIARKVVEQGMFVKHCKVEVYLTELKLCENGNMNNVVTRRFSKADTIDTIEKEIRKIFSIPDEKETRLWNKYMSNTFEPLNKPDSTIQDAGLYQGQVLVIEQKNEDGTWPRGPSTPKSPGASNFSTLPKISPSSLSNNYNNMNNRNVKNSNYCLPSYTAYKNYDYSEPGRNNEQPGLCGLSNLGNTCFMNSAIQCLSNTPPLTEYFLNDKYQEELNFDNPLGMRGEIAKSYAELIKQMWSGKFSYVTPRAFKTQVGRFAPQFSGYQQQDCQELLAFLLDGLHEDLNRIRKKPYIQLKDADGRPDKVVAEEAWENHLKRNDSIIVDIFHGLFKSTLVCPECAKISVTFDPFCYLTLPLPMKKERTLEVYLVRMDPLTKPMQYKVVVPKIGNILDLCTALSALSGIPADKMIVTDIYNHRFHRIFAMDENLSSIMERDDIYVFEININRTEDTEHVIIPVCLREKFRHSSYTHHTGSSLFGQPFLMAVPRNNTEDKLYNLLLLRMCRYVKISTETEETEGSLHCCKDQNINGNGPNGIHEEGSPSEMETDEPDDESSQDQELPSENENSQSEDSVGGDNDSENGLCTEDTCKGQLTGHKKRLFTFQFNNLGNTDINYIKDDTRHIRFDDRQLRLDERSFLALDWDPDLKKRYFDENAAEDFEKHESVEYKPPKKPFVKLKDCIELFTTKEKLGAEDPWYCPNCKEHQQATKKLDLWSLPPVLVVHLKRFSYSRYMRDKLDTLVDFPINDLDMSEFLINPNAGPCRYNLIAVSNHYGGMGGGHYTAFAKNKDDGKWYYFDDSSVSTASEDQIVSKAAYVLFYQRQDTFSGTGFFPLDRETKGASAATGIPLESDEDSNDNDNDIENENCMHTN
Procedure, shortened: as §1

USP16 = USP16 (UniProt Q9Y5T5)
Procedure, shortened: as §1

Sequence of USP16 (Q9Y5T5 whole entry, looked up): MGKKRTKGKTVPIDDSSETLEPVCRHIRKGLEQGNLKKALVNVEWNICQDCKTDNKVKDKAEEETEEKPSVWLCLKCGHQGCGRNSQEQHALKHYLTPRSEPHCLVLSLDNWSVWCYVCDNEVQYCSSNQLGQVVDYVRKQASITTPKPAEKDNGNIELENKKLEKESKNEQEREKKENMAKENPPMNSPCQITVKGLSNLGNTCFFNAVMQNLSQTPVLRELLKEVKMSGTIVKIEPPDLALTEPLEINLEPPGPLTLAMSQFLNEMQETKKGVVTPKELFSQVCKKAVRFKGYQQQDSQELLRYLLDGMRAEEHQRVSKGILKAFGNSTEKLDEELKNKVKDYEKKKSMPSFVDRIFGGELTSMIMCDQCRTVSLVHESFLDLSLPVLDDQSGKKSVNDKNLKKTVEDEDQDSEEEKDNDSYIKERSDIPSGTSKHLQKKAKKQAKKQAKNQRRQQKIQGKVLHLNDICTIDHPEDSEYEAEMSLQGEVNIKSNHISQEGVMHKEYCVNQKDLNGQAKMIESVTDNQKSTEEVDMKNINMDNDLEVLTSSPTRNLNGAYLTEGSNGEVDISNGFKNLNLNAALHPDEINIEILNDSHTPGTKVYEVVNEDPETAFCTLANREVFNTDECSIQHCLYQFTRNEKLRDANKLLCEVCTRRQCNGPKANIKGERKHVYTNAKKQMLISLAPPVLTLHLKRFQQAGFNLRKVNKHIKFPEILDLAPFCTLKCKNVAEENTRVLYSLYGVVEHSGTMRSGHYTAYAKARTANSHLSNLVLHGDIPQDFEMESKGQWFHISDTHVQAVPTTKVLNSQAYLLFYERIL
Sequence of USP10 (Q14694 whole entry): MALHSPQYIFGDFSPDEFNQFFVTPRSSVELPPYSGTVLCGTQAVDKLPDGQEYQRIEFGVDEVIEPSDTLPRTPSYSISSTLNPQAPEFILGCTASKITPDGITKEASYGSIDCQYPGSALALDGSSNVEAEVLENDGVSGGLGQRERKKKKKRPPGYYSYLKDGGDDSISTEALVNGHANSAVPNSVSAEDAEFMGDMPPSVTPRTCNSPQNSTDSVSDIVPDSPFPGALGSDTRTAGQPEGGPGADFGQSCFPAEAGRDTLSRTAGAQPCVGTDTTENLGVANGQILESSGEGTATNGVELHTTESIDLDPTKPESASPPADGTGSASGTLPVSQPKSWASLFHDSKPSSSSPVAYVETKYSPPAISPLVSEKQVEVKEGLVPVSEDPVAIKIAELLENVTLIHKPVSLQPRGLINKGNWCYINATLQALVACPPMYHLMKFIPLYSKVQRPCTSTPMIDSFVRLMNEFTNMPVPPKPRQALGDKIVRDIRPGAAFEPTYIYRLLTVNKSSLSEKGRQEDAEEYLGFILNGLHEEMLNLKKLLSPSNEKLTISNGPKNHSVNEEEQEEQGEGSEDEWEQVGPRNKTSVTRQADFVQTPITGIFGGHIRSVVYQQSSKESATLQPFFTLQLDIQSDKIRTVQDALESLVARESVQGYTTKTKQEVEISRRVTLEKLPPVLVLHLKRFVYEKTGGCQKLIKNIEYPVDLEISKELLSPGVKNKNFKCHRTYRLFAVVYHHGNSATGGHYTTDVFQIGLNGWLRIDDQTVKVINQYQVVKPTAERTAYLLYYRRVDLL
Sequence of UCHL1 (P09936 whole entry, looked up): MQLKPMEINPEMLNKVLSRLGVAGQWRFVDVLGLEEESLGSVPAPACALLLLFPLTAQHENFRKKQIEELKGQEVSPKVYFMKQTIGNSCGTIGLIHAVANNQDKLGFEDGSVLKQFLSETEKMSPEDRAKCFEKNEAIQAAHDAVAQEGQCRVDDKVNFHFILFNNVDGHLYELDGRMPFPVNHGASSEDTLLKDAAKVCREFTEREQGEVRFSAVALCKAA

O=C(CCl)Nc1ccc2c(c1)OC(F)(F)O2
log2 ratio of Biotin-Ahx-Ub-VS probe labelling (OTUD6B): -0.167 | log2 ratio of Biotin-Ahx-Ub-VS probe labelling (OTUD7B): -0.873 | log2 ratio of Biotin-Ahx-Ub-VS probe labelling (PRPF8): 0.00481 | log2 ratio of Biotin-Ahx-Ub-VS probe labelling (PSMD7): -0.159 | log2 ratio of Biotin-Ahx-Ub-VS probe labelling (UCHL1): -1.06 (active) | log2 ratio of Biotin-Ahx-Ub-VS probe labelling (UCHL3): 0.0771 | log2 ratio of Biotin-Ahx-Ub-VS probe labelling (UCHL5): -0.471 | log2 ratio of Biotin-Ahx-Ub-VS probe labelling (USP10): -0.126 | log2 ratio of Biotin-Ahx-Ub-VS probe labelling (USP15): -0.192 | log2 ratio of Biotin-Ahx-Ub-VS probe labelling (USP16): 0.132
